# Target: T1, Aspartate--tRNA(Asp/Asn) ligase (Mycobacterium tuberculosis (strain ATCC 25618 / H37Rv)) (UniProt P9WFW3); further: in the data most compounds retested in dose-response had high values
# T1 sequence (whole entry): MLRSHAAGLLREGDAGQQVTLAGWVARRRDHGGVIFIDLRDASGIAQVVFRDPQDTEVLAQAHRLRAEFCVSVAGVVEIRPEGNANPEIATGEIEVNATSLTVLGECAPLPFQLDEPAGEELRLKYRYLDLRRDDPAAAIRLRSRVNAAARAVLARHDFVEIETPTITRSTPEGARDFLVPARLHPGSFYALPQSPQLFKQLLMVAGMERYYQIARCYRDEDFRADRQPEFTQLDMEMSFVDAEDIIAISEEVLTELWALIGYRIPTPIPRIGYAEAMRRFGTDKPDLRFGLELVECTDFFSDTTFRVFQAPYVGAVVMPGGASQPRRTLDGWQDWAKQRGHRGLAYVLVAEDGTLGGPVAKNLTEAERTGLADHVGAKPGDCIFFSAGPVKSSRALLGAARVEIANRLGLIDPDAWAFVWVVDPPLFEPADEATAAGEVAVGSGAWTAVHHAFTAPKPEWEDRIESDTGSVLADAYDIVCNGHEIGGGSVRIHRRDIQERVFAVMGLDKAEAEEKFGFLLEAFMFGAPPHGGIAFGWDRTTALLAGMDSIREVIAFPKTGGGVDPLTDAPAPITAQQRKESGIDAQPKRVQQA
# Assay: Assay for Asp RNA synthetase-1 from Mycobacterium tuberculosis
# Format: functional
# Design: scale not given: direction of the effect not stated beside the values
# Settings: 30 µM
row,SMILES,Percent Effect [%]
1,Cc1cc(F)cc(S(=O)(=O)NCCCN2CCC(O)CC2)c1,4.04
2,CC(NC(=O)N1CCCN(Cc2cccs2)CC1)c1cccnc1 (centres undefined),-7.21
3,Cc1nnc(N2CC[C@H](OCC3CC3)[C@@H](Cc3ccccc3)C2)s1,9.93
4,CCOCC(O)CN1CCN(C(=O)CC(C)C)CC1 (centres undefined),-2.19
5,O=C(NCCn1ccnc1)NCC(c1ccco1)N1CCCCC1 (centres undefined),1.79
6,O=C(NCC1CC1)C1CN(C(=O)c2cccs2)CC12CCOCC2 (centres undefined),5.88
7,CN1[C@H](CN2CCCC2)C[C@@H]2CN(C(=O)c3cccn3C)CC[C@@H]21,2.46
8,Cc1c[nH]cc1C(=O)N1CCN(Cc2nc(C(C)C)no2)CC1,-3.47
9,CC(=O)N(Cc1ncc(C(C)C)o1)C1CCN(CCn2cccn2)C1 (centres undefined),-1.37
10,CC[C@@H](CO)NC(=O)c1coc(COc2ccc(OC)cc2)n1,6.33
11,CCn1cc(NC(=O)C2CCN(CCOC(C)C)CC2)cn1,2.5
12,O=C(CCOc1cccc(F)c1)N1CCCC(n2cncn2)C1 (centres undefined),-2.92
13,Cc1noc(C)c1CC(=O)OCC(=O)N1CCc2sccc2C1,6.42
14,COCCN(Cc1ccoc1)C(=O)c1cccnc1SC,1.65
15,CCc1c(C(=O)N2CCN(CC(N)=O)CC2)cnn1C(C)(C)C,-2.87
16,O=C(c1cc(Cl)c2c(c1)OCO2)N1CCN(c2nccs2)CC1,-0.23
17,NC(=O)c1cccc(CC2CCN(C(=O)CO)C2)c1 (centres undefined),3.02
18,CC(C)c1nnc2n1CCN(C(=O)c1ccc(CN(C)C)cc1)C2,-0.75
19,COc1ccc(OC)c(CNCCc2cc(F)cc3c2OCOC3)c1,4.49
20,CCCc1nc(C)cc(N2CCC3(CCC(=O)N(CCOC)C3)CC2)n1,-4.22

# Target: Shiga toxin 2 (Escherichia coli O157:H7) (UniProt P09385+P09386)
# Assay: E. coli 0.157:H7 Shiga Toxin SOP - stx2 screening assay
# Format: functional
# Design: scale not given: direction of the effect not stated beside the values
# Settings: 30 µM
row,SMILES,Percent Effect [%]
1,O=C1NC2(CCN(C(=O)c3ccccc3)CC2)CC1c1cccnc1 (centres undefined),-5.71
2,Cc1cc(NS(=O)(=O)c2ccccc2F)ccc1-n1cccc1C(=O)O,0.354
3,CC(C)(C)c1nnc(CN2CCN(CC(O)c3ccccc3)CC2)o1 (centres undefined),10.2
4,COCC(O)CNC(=O)c1cnc(-c2ccccc2)nc1O (centres undefined),-7.39
5,O=C(NCC1CCOC1)c1cc(-c2cccc(Cl)c2)on1 (centres undefined),-6.35
6,CC(C)n1cc(C(=O)N2Cc3ccccc3OC3(CCOCC3)C2)cn1,-21.7
7,Cc1cc(C(=O)N2CCCC(n3cncn3)C2)c(C)n1C1CC1 (centres undefined),9.3
8,CC1CCCN(Cc2csc(-c3ncccn3)n2)CC1 (centres undefined),-26.7
9,COc1cccc(C(=O)N2CCCC(C(=O)CCc3ccccc3)C2)c1 (centres undefined),-7.01
10,CS(=O)(=O)NCC1CCCN(C(=O)COc2ccc(F)cc2)C1 (centres undefined),-25.1
11,Cc1ccccc1CSCCn1nc2ccccn2c1=O,26.4
12,O=C1CC[C@H]2[C@H](CCN2C(=O)C2CCOCC2)N1Cc1ccncc1,-35.2
13,CN(Cc1ccccc1)CC1(O)CCCN(CC(C)(C)C)C1=O (centres undefined),17.9
14,Cc1cc(C)n(CCC(=O)N2CCCC(n3cncn3)C2)n1 (centres undefined),0.596
15,CC(C)c1nn(C)c(N(C)C)c1CNCc1ccc2c(c1)OCO2,30.6
16,NC(=O)N1CCC2(CC1)CN(c1ccsc1)C(=O)CO2,-21.1
17,O=C(c1ccccn1)N1CCc2c(nc(N3CCCC3)[nH]c2=O)C1,-39.9

row,SMILES,Percent Effect [%]
1,O=C(NCC(O)c1ccc(F)c(F)c1)c1cccnc1O (centres undefined),-4.45
2,CNc1nc(C)c(C(=O)N2CCCCC2CN2CCCCCC2)s1 (centres undefined),1.34
3,O=C1OC2(CCNCC2)CN1CC(=O)N1CCCC1c1ccco1 (centres undefined),-9.63
4,Cc1cc(F)cc(S(=O)(=O)NCCCN2CCC(O)CC2)c1,-67.2
5,CC(NC(=O)N1CCCN(Cc2cccs2)CC1)c1cccnc1 (centres undefined),15.3
6,Cc1nnc(N2CC[C@H](OCC3CC3)[C@@H](Cc3ccccc3)C2)s1,-15.5
7,CCOCC(O)CN1CCN(C(=O)CC(C)C)CC1 (centres undefined),18.6
8,O=C(NCCn1ccnc1)NCC(c1ccco1)N1CCCCC1 (centres undefined),22.2
9,O=C(NCC1CC1)C1CN(C(=O)c2cccs2)CC12CCOCC2 (centres undefined),0.242
10,CN1[C@H](CN2CCCC2)C[C@@H]2CN(C(=O)c3cccn3C)CC[C@@H]21,-2.89
11,Cc1c[nH]cc1C(=O)N1CCN(Cc2nc(C(C)C)no2)CC1,9.19
12,CC(=O)N(Cc1ncc(C(C)C)o1)C1CCN(CCn2cccn2)C1 (centres undefined),3.59
13,CC[C@@H](CO)NC(=O)c1coc(COc2ccc(OC)cc2)n1,-5.46
14,CCn1cc(NC(=O)C2CCN(CCOC(C)C)CC2)cn1,17.1
15,O=C(CCOc1cccc(F)c1)N1CCCC(n2cncn2)C1 (centres undefined),5.88
16,Cc1noc(C)c1CC(=O)OCC(=O)N1CCc2sccc2C1,-7.79
17,COCCN(Cc1ccoc1)C(=O)c1cccnc1SC,-0.408
